Data on six compounds can be found in PubChem BioAssay (EPA / NIEHS).

Each structure is given as a SMILES string. Activity calls are given as the source filed them. Rule for the calls: active = hit-call score of the fitted dose curve at least 0.9, where 1 is the maximum; inactive = score below 0.9.

Read-out in assay [1]: serum amyloid A (SAA), SAA1 (gene 6288)
Kind of assay: BSK_CASM3C_SAA: BioMAP Diversity Plus: CASM3C Assay for serum amyloid A (SAA) Biomarker Activity (AID 2283049).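 Note: SAA protein level quantified by ELISA.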 Particulars: primary human coronary artery smooth muscle cells; actives raise or lower the signal.

A short description of assay [2]: BSK_CASM3C_SRB: Viability Assessment in the BioMAP Diversity Plus: CASM3C Assay (AID 2283050).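 Note: total protein by SRB staining as cytotoxicity measure in parallel cultures.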 Particulars: primary human coronary artery smooth muscle cells.
Read-out in assay [3]: Thrombomodulin, THBD (gene 7056)
The experiment in a line: BSK_CASM3C_Thrombomodulin: BioMAP Diversity Plus: CASM3C Assay for Thrombomodulin Biomarker Activity (AID 2283051).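 Note: thrombomodulin protein level measured by ELISA 24 h after dosing.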 The conditions noted are these: primary human coronary artery smooth muscle cells; actives raise or lower the signal.

Read-out in assay [4]: Tissue Factor, F3 (gene 2152)
Kind of assay: BSK_CASM3C_TissueFactor: BioMAP Diversity Plus: CASM3C Assay for Tissue Factor Biomarker Activity (AID 2283052).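 Note: cell surface tissue factor protein level read by ELISA.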 The conditions noted are these: primary human coronary artery smooth muscle cells; actives raise or lower the signal.

Read-out in assay [5]: Interferon-gamma inducible Protein 10 (IP10), CXCL10 (gene 3627)
Kind of assay: BSK_hDFCGF_IP10: BioMAP Diversity Plus: hDFCGF Assay for Interferon-gamma inducible Protein 10 (IP10) Biomarker Activity (AID 2283053). Particulars: primary human foreskin fibroblasts; actives raise or lower the signal. In short, it runs like this:
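ELISA read-out of IP-10 (CXCL10) from primary human skin fibroblasts, 24 h after compound addition. Gain or loss of signal versus DMSO baseline, bidirectional curve fitting.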

Read-out in assay [6]: Urokinase-type plasminogen activator receptor (uPAR), PLAUR (gene 5329)
Kind of assay: BSK_CASM3C_uPAR: BioMAP Diversity Plus: CASM3C Assay for Urokinase-type plasminogen activator receptor (uPAR) Biomarker Activity (AID 2283054).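 Note: cell-surface uPAR protein level quantified by ELISA.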 Particulars: primary human coronary artery smooth muscle cells; actives raise or lower the signal.

Read-out in assay [7]: Vascular cell adhesion molecule 1 (VCAM1), VCAM1 (gene 7412)
The experiment in a line: BSK_CASM3C_VCAM1: BioMAP Diversity Plus: CASM3C Assay for Vascular cell adhesion molecule 1 (VCAM1) Biomarker Activity (AID 2283055).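 Note: VCAM-1 protein level quantified by ELISA on the cells.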 The conditions noted are these: primary human coronary artery smooth muscle cells; actives raise or lower the signal.

Read-out in assay [8]: Collagen III, COL3A1 (gene 1281)
The experiment in a line: BSK_hDFCGF_CollagenIII: BioMAP Diversity Plus: hDFCGF Assay for Collagen III Biomarker Activity (AID 2283056). The conditions noted are these: primary human foreskin fibroblasts; actives raise or lower the signal. In short, it runs like this: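 Response relative to DMSO, fitted in both directions, reflects ELISA-measured collagen III in human primary skin fibroblasts 24 h after compound addition.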

Read-out in assay [9]: Epidermal growth factor receptor (EGFR), EGFR (gene 1956)
The experiment in a line: BSK_hDFCGF_EGFR: BioMAP Diversity Plus: hDFCGF Assay for Epidermal growth factor receptor (EGFR) Biomarker Activity (AID 2283057). Particulars: primary human foreskin fibroblasts; actives raise or lower the signal. In short, it runs like this: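 ELISA readout of EGFR on human dermal fibroblasts (primary foreskin cells), 24 h post-dosing; bidirectional curve fit vs DMSO baseline, gain or loss of signal scored.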

Read-out in assay [10]: Interleukin-8 (IL8), CXCL8 (gene 3576)
Kind of assay: BSK_hDFCGF_IL8: BioMAP Diversity Plus: hDFCGF Assay for Interleukin-8 (IL8) Biomarker Activity (AID 2283058). The conditions noted are these: primary human foreskin fibroblasts; actives raise or lower the signal. In short, it runs like this: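 Fibroblast monolayers (human foreskin, hDFCGF) received test chemical for 24 h before ELISA detection of IL-8; either increases or decreases relative to DMSO count as activity.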

Read-out in assay [11]: Macrophage colony-stimulating factor (MCSF), CSF1 (gene 1435)
Kind of assay: BSK_hDFCGF_MCSF: BioMAP Diversity Plus: hDFCGF Assay for Macrophage colony-stimulating factor (MCSF) Biomarker Activity (AID 2283060). The conditions noted are these: primary human foreskin fibroblasts; actives raise or lower the signal. In short, it runs like this: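 fibroblasts (human foreskin, primary), 24 h post-dose; M-CSF by ELISA; bidirectional fit, DMSO = baseline.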

Assay [12] is described as follows: BSK_hDFCGF_SRB: Viability Assessment in the BioMAP Diversity Plus: hDFCGF Assay (AID 2283061).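 Note: cells exposed to compound for 24 h before the read.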 Particulars: primary human foreskin fibroblasts. In short, it runs like this: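 SRB-based viability read on primary human skin fibroblasts at 24 h: TCA fixation, 0.1% dye, 560 nm. Gain or loss of signal is fitted against the DMSO negative control.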
Read-out in assay [13]: TIMP metallopeptidase inhibitor 1 (TIMP1), TIMP1 (gene 7076)
The experiment in a line: BSK_hDFCGF_TIMP1: BioMAP Diversity Plus: hDFCGF Assay for TIMP metallopeptidase inhibitor 1 (TIMP1) Biomarker Activity (AID 2283062). The conditions noted are these: primary human foreskin fibroblasts; actives raise or lower the signal. In short, it runs like this:
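Bidirectional curve fitting against DMSO baseline yielded this endpoint, based on ELISA detection of TIMP-1 in primary human foreskin fibroblasts exposed to compound for 24 h.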

Read-out in assay [14]: Monokine induced gamma interferon (MIG), CXCL9 (gene 4283)
Kind of assay: BSK_hDFCGF_MIG: BioMAP Diversity Plus: hDFCGF Assay for Monokine induced gamma interferon (MIG) Biomarker Activity (AID 2283063). The conditions noted are these: primary human foreskin fibroblasts; actives raise or lower the signal. In short, it runs like this: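 Endpoint derived by bidirectional fitting relative to DMSO; MIG quantified via ELISA in primary human foreskin fibroblasts harvested 24 h after dosing.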

Read-out in assay [15]: Matrix Metallopeptidase 1 (MMP1), MMP1 (gene 4312)
The experiment in a line: BSK_hDFCGF_MMP1: BioMAP Diversity Plus: hDFCGF Assay for Matrix Metallopeptidase 1 (MMP1) Biomarker Activity (AID 2283064). The conditions noted are these: primary human foreskin fibroblasts; actives raise or lower the signal. In short, it runs like this:
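ELISA read-out of MMP1 from human foreskin fibroblasts (primary skin cells), 24 h post-dose. Gain or loss of signal was fitted bidirectionally versus DMSO negative control; cytotoxicity was checked by SRB in parallel cultures.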

Read-out in assay [16]: Vascular cell adhesion molecule 1 (VCAM1), VCAM1 (gene 7412)
The experiment in a line: BSK_hDFCGF_VCAM1: BioMAP Diversity Plus: hDFCGF Assay for Vascular cell adhesion molecule 1 (VCAM1) Biomarker Activity (AID 2283065).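 For AC50: VCAM-1 protein level quantified by ELISA after 24 h chemical exposure.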 The conditions noted are these: primary human foreskin fibroblasts; actives raise or lower the signal. In short, it runs like this: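 Measured after 24 h chemical treatment of primary human skin fibroblasts, VCAM-1 was detected by ELISA and concentration-response analysed in both directions versus DMSO vehicle.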

Read-out in assay [17]: Plasminogen activator inhibitor-1 (PAI1), SERPINE1 (gene 5054)
The experiment in a line: BSK_hDFCGF_PAI1: BioMAP Diversity Plus: hDFCGF Assay for Plasminogen activator inhibitor-1 (PAI1) Biomarker Activity (AID 2283066). Particulars: primary human foreskin fibroblasts; actives raise or lower the signal. In short, it runs like this: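 ELISA readout of PAI-1 from primary human skin fibroblast cultures, 24 h after compound addition. Gain or loss of signal was fitted bidirectionally against DMSO baseline.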

Read-out in assay [18]: Intercellular Adhesion Molecule 1 (ICAM1), ICAM1 (gene 3383)
Kind of assay: BSK_KF3CT_ICAM1: BioMAP Diversity Plus: KF3CT Assay for Intercellular Adhesion Molecule 1 (ICAM1) Biomarker Activity (AID 2283067). Particulars: primary human keratinocytes with fibroblasts; actives raise or lower the signal. In short, it runs like this: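 Bidirectional curve fitting against a DMSO baseline was applied to ICAM-1 ELISA signal from primary human skin co-cultures harvested 24 h after treatment, with SRB staining of parallel wells for overt cytotoxicity.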

Read-out in assay [19]: Interferon-gamma inducible Protein 10 (IP10), CXCL10 (gene 3627)
Kind of assay: BSK_KF3CT_IP10: BioMAP Diversity Plus: KF3CT Assay for Interferon-gamma inducible Protein 10 (IP10) Biomarker Activity (AID 2283068). Particulars: primary human keratinocytes with fibroblasts; actives raise or lower the signal. In short, it runs like this: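 KF3CT co-culture (keratinocytes + foreskin fibroblasts), 24 h compound, IP-10 by ELISA; bidirectional fit vs DMSO baseline.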

`CC12CC1(C)C(=O)N(c1cc(Cl)cc(Cl)c1)C2=O` (centres undefined): the result in [1], in assay [2], in [3], in assay [4], in assay [5] and in assay [6] was inactive. The outcome in assay [7], in [8], in [9], in [10], in assay [11] and in assay [12] was inactive. The result in assay [13], in assay [14], in assay [15], in assay [16], in assay [17] and in assay [18] was inactive. Further, in assay [19], the outcome was inactive.

For `O=Cc1cccc(Oc2ccccc2)c1`, the result in [1], in assay [2], in assay [3], in assay [4], in assay [5] and in [6] was inactive. In addition, the result in assay [7], in assay [8], in assay [9], in assay [10], in assay [11] and in assay [12] was inactive. For the same compound, the outcome in assay [13], in assay [14], in assay [15], in assay [16], in assay [17] and in assay [18] was inactive. Besides, the result in [19] was inactive.

A word on the AC50: it is the concentration giving half of the maximal activity seen. In the case of `Oc1c(I)cc(I)cc1I`, the outcome in assay [1], in assay [2], in assay [3], in assay [4], in assay [5] and in assay [7] was inactive. Besides, the result in assay [9], in assay [10], in assay [11], in [13], in assay [14] and in assay [15] was inactive. Further, in assay [16], the outcome was inactive. The AC50 is 0.191 µM (active) in [6]; 4.24 µM (active) in [8]; 20 µM (active) in assay [12]; 11.5 µM (active) in assay [17]; 20 µM (active) in assay [18]; 23 µM (active) in [19].

Turning to `ClC1(Cl)C2(Cl)C3(Cl)C4(Cl)C(Cl)(Cl)C5(Cl)C3(Cl)C1(Cl)C5(Cl)C24Cl` (centres undefined), the outcome in [1], in assay [2], in assay [3], in assay [4], in [5] and in assay [6] was inactive. Besides, the outcome in [7], in [8], in assay [9], in [10], in assay [11] and in assay [12] was inactive. In addition, the outcome in assay [13], in [14], in assay [15], in [16], in assay [17] and in assay [18] was inactive. Also, in assay [19], the result was inactive.

Take `COC(=O)c1sccc1S(=O)(=O)NC(=O)Nc1nc(C)nc(OC)n1`: the outcome in [1], in assay [2], in assay [3], in [4], in [5] and in assay [6] was inactive. For the same compound, the result in assay [7], in assay [8], in assay [9], in assay [10], in assay [11] and in [12] was inactive. For the same compound, the outcome in assay [13], in assay [14], in assay [15], in [16], in assay [17] and in assay [18] was inactive. The outcome in assay [19] was inactive.

For `CC(C)(OO)c1ccccc1`, the result in assay [1], in assay [2], in assay [3], in assay [4], in assay [6] and in assay [7] was inactive. Also, the result in assay [18] and in assay [19] was inactive. Also, the AC50 was 32.7 µM (active) in assay [5]; 20 µM (active) in assay [8]; 35.8 µM (active) in [9]; 38.1 µM (active) in assay [10]; 28.9 µM (active) in assay [11]; 34.8 µM (active) in assay [12]. The AC50 in assay [13] was 34.7 µM (active); in assay [14], 34.4 µM (active); in assay [15] it was 37.1 µM (active); in assay [16], 28.6 µM (active); in assay [17], 30.4 µM (active).
